Experimental data taken from PubChem BioAssay AID1159580 (chemical genetic matrix, 2015).
Several values for one entry are separate records, joined by “and”; a condition that tells them apart may be missing. Equal values may be shown once. The campaign covered roughly 5,500 compounds. About 2,000 (36%) were called active. Roughly 18% stayed inconclusive and do not appear here. No stated cut-off is given here; in the data, active means normalized growth mostly below about 0.91 (no sharp cut-off); inconclusive means no clear call, values can overlap the other calls; inactive means mostly above about 0.92. The list shows a part of the results.

Experiment: chemical genetic growth profiling, strain panel (AID 1159580);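 further: tested at 20 µM; growth read once vehicle control cultures reached saturation at 30 °C; 1 = growth at the plate median or of vehicle wells; lower values mean less growth of the strain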
Settings: S. cerevisiae deletion strains, growth OD

Measured: normalized growth

CC(=O)Nc1ccc(O)cc1
inactive: locus YAL021C, strain ccr4, active compounds read low 1.02 | locus YAL026C, strain drs2, active compounds read low 1.02 | locus YAL030W, strain snc1, active compounds read low 1.02 | locus YBL061C, strain skt5, active compounds read low 1.02 | locus YBR009C, strain hhf1, active compounds read low 1.01 | locus YBR021W, strain FUR4, active compounds read low 1.09 | locus YBR023C, strain chs3, active compounds read low 1.02 | locus YBR171W, strain sec66, active compounds read low 1.02 | locus YBR229C, strain ROT2, active compounds read low 0.985 | locus YBR231C, strain swc5, active compounds read low 1.02 | locus YBR279W, strain paf1, active compounds read low 1 | locus YCL011C, strain gbp2, active compounds read low 1.01 | locus YCL016C, strain dcc1, active compounds read low 1.01 | locus YCL029C, strain bik1, active compounds read low 0.979 | locus YCL069W, strain vba3, active compounds read low 1.01 | locus YCR088W, strain abp1, active compounds read low 1.01 | locus YDL005C, strain med2, active compounds read low 1.02 | locus YDL035C, strain GPR1, active compounds read low 0.984 | locus YDL040C, strain nat1, active compounds read low 1.01 | locus YDL074C, strain BRE1, active compounds read low 1.05 | locus YDL101C, strain DUN1, active compounds read low 1.01 | locus YDL134C, strain PPH21, active compounds read low 0.985 | locus YDL185W, strain tfp1, active compounds read low 0.935 | locus YDL192W, strain arf1, active compounds read low 0.981 | locus YDR001C, strain nth1, active compounds read low 1.02 | locus YDR069C, strain doa4, active compounds read low 1.02 | locus YDR101C, strain arx1, active compounds read low 0.988 | locus YDR137W, strain rgp1, active compounds read low 1.01 | locus YDR159W, strain sac3, active compounds read low 1.01 | locus YDR162C, strain NBP2, active compounds read low 0.951 | locus YDR195W, strain ref2 1.01 | locus YDR297W, strain sur2, active compounds read low 1.02 | locus YDR318W, strain mcm21, active compounds read low 0.973 | locus YDR334W, strain swr1, active compounds read low 1.02 | locus YDR335W, strain msn5, active compounds read low 1.01 | locus YDR388W, active compounds read low 0.988 | locus YDR392W, strain spt3, active compounds read low 0.993 | locus YDR502C, strain sam2, active compounds read low 1 | locus YEL003W, strain gim4, active compounds read low 1.03 | locus YEL037C, strain rad23, active compounds read low 1.02 | locus YEL061C, strain CIN8 (second series), active compounds read low 1.01 | locus YEL061C, strain CIN8, active compounds read low 0.971 | locus YER015W, strain faa2, active compounds read low 1 | locus YER016W, strain bim1, active compounds read low 0.987 | locus YER110C, active compounds read low 0.992 | locus YER111C, strain swi4, active compounds read low 1.01 | locus YER155C, strain BEM2 (second series), active compounds read low 1.02 | locus YER155C, strain BEM2, active compounds read low 0.978 | locus YER167W, strain BCK2, active compounds read low 0.991 | locus YFR010W, strain ubp6, active compounds read low 1.01 | locus YGL078C, strain dbp3, active compounds read low 0.936 | locus YGL086W, strain mad1, active compounds read low 0.987 | locus YGL167C, strain pmr1, active compounds read low 1.03 | locus YGL173C, strain kem1, active compounds read low 1.02 | locus YGL227W, strain vid30, active compounds read low 1.02 | locus YGL240W, strain doc1, active compounds read low 1.01 | locus YGL248W, strain PDE1, active compounds read low 0.982 | locus YGL253W, strain hxk2, active compounds read low 1.01 | locus YGR135W, strain pre9, active compounds read low 0.996 | locus YGR229C, strain SMI1, active compounds read low 0.972 | locus YGR252W, strain gcn5, active compounds read low 1.16 | locus YHR013C, strain ard1, active compounds read low 1.02 | locus YHR027C, strain rpn1, active compounds read low 1.01 | locus YHR030C, strain SLT2, active compounds read low 0.985 and 0.986 | locus YHR079C, strain IRE1 (second series), active compounds read low 0.987 | locus YHR079C, strain IRE1, active compounds read low 0.986 | locus YHR094C, strain hxt1, active compounds read low 0.979 | locus YHR129C, strain ARP1, active compounds read low 0.977 | locus YHR142W, strain chs7, active compounds read low 1.01 | locus YHR200W, strain rpn10, active compounds read low 0.983 | locus YIL066C, strain RNR3, active compounds read low 0.977 | locus YIL073C, strain SPO22, active compounds read low 1.04 | locus YIL125W, strain kgd1, active compounds read low 0.944 | locus YIR030C, strain dcg1, active compounds read low 0.977 | locus YJL092W, strain hpr5, active compounds read low 1 | locus YJL095W, strain BCK1 (second series), active compounds read low 1.02 | locus YJL095W, strain BCK1, active compounds read low 1 and 0.986 | locus YJL115W, strain asf1, active compounds read low 1.02 | locus YJL129C, strain trk1, active compounds read low 1.01 | locus YJL134W, strain LCB3, active compounds read low 0.981 | locus YJL154C, strain vps35, active compounds read low 1.01 | locus YJL164C, strain tpk1, active compounds read low 0.997 | locus YJL166W, strain qcr8, active compounds read low 1 | locus YJL168C, strain set2, active compounds read low 0.975 | locus YJL187C, strain SWE1 (second series), active compounds read low 1.01 | locus YJR043C, strain POL32, active compounds read low 0.978 | locus YJR066W, strain TOR1, active compounds read low 0.99
